In test [1] the test system is Plasmodium falciparum Sir2 (PF13_0152, Sir2A). The test can be described thus: Plasmodium falciparum Sir2A binding compounds – biochemical, small-molecule microarray, 635 nm fluorescence, primary screen (AID 1098).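 Also: score merges spot fluorescence intensity with its signal-to-noise ratio.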 Conditions: fluorescence 635 nm, higher = more signal.
Test [2] is described as follows: probe aDKK1 binding to arrayed compounds – biochemical, biotinylated probe, 635/667 nm fluorescence, primary screen (AID 1099).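 Also: score merges 667nm spot fluorescence with signal to noise across triplicate slides.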 Particulars: small-molecule microarray, higher = more signal.
Test [3] is described as follows: probe aCHRDL2 binding to arrayed compounds – biochemical, biotinylated probe, 635/667 nm fluorescence, primary screen (AID 1100). Particulars: small-molecule microarray, higher = more signal.
Test [4] is described as follows: change in splice reporter luminescence, either direction, cell-based, HEK293, spliceosome inhibition project, primary screen (AID 1101).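 Also: HEK293 cells carrying a splicing-competent luciferase reporter gene; test concentration not given here.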 Particulars: HEK293 splicing luciferase reporter, 24 h, higher = more signal, called active from +8 up or from −8 down.
Test [5] concerns the target Fibroblast growth factor 10 (Homo sapiens) (UniProt O15520). Put plainly: compounds binding fibroblast growth factor 10 – biochemical, small-molecule microarray, 635 nm fluorescence, primary screen (AID 1102). Particulars: FGF10 binding, fluorescence 635 nm, higher = more signal.
Test [6] deals with glycogen synthase kinase-3 (GSK3A per assay name; protocol says GSK3B). Put plainly: compounds binding glycogen synthase kinase-3 – biochemical, small-molecule microarray, 635 nm fluorescence, GSK3A, primary screen (AID 1103). Also: the record names both GSK3A and GSK3B. Conditions: fluorescence 635 nm, higher = more signal.
For test [7], the target named is Epidermal growth factor receptor (Homo sapiens) (UniProt P00533). The test can be described thus: compounds binding epidermal growth factor receptor – biochemical, small-molecule microarray, 635 nm fluorescence, primary screen (AID 1104).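 Also: score merges 667 nm emission intensity with spot signal to noise over triplicate slides.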 Conditions: EGFR binding, higher = more signal.
The target in test [8] is Follistatin-related protein 3 (Homo sapiens) (UniProt O95633). The test can be described thus: compounds binding follistatin-related protein 3 – biochemical, small-molecule microarray, 635 nm fluorescence, primary screen (AID 1105).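 Also: score merges emission near 667 nm and signal to noise per printed spot across three slides.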 Conditions: FSTL3 binding, higher = more signal.
For test [9], the target named is Dickkopf-related protein 1 (Homo sapiens) (UniProt O94907). The test can be described thus: small molecules binding DKK1 protein – biochemical, small-molecule microarray, 635 nm fluorescence scan, primary screen (AID 1106).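 Also: score merges emission near 667 nm with signal to noise over three replicate slides.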 Particulars: higher = more signal.
In test [10] the test system is Inhibin beta A chain (activin A). Put plainly: small molecules binding activin A – biochemical, small-molecule microarray, 635 nm fluorescence scan, primary screen (AID 1107).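 Also: mouse activin A protein probed at 4.33 µg/mL on printed slides; score merges bound-protein fluorescence near 667 nm with spot signal-to-noise.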 Conditions: INHBA, higher = more signal.
In test [11] the test system is Human papillomavirus type 1a protein E7 (residues 44-93). The test can be described thus: small molecules binding HPV E7 44-93 – biochemical, small-molecule microarray, residues 44-93, 635 nm fluorescence, primary screen (AID 1108).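 Also: E7 fragment applied at 1 µg/mL in TBST for 1 h at 4 C; score combines spot fluorescence with its signal to noise ratio.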 Particulars: fluorescence 635 nm, higher = more signal.
Test [12] in a line: hepatitis C replication reporter changes, two-sided – Huh7 cells, luciferase reporter, HCV replication inhibitor project, primary screen (AID 1109).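 Also: huh7 hepatoma cells harbouring a luciferase neomycin HCV replicon reporter; luciferase luminescence as measure of HCV replicon replication; test concentration not given here.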 Particulars: Huh7 HCV replicon luciferase reporter, 48 h; higher = more signal. In general terms: A reporter such as luciferase makes a cellular process visible.
The target of test [13] is Left-right determination factor 2 (Homo sapiens) (UniProt O00292). The test can be described thus: small molecules binding LEFTY2 protein – biochemical, small-molecule microarray, 635 nm fluorescence scan, primary screen (AID 1110). Particulars: higher = more signal.
Test [14] deals with Calmodulin-1 (Homo sapiens) (UniProt P0DP23). The test can be described thus: small molecules binding calmodulin-1 with EGTA – biochemical, small-molecule microarray, Cy5-labelled CALM1, profiling panel (AID 1111).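 Also: labelled calmodulin applied in Tris saline Tween buffer holding calcium plus EGTA and DTT.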 Conditions: Cy5-CALM1 binding fluorescence, higher = more signal.
For test [15] the target is unchanged. Put plainly: small molecules binding Ca-loaded calmodulin-1 – biochemical, small-molecule microarray, Cy5-labelled CALM1, plus calcium, artefact control for SMM control-protein annotation, profiling panel (AID 1112).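 Also: score merges spot fluorescence with signal to noise from triplicate slides.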 Conditions: Cy5-CALM1 binding fluorescence, higher = more signal.
Test [16] can be described thus: probe aWnt5a binding to arrayed compounds – biochemical, biotinylated probe, 635/667 nm fluorescence, primary screen (AID 1113).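 Also: score merges 667 nm fluorescence intensity with signal-to-noise per printed feature.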 Particulars: small-molecule microarray, higher = more signal.
Test [17] is described as follows: probe aShh binding to arrayed compounds – biochemical, biotinylated probe, 635/667 nm fluorescence, primary screen (AID 1114).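 Also: probe is biotin-labelled aShh protein from a stem cell growth factor screen; measures binding of labelled protein to compounds printed on the slide; score merges feature fluorescence at 667 nm with signal-to-noise.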 Particulars: small-molecule microarray, higher = more signal.
Test [18] in a line: probe aNog binding to arrayed compounds – biochemical, biotinylated probe, 635/667 nm fluorescence, primary screen (AID 1115).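 Also: probe is biotinylated aNog protein used at 0.15 µg/mL for 1 h at 4 C; z-score combines 667 nm fluorescence of each spot with its signal to noise.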 Conditions: small-molecule microarray, higher = more signal.
Test [19] concerns the target Torsin-1A-interacting protein 1 (Homo sapiens) (UniProt Q5JTV8). Put plainly: compound microarray binding of lysate hLAP1 – cell lysate, small-molecule microarray, COS7 lysate, 635/667 nm fluorescence, primary screen (AID 1116). Particulars: 635 nm fluorescence, higher = more signal.
The target of test [20] is Alpha-bungarotoxin (Bungarus multicinctus) (UniProt P60615). The test can be described thus: compounds binding labelled alpha-BTX control protein – biochemical, small-molecule microarray, Alexa647 label, 635/667 nm fluorescence, artefact control for SMM control protein annotation, profiling panel (AID 1117). Conditions: alpha-BTX-A647 binding fluorescence, higher = more signal.

Activity calls are given as the source filed them.

Sequence of Torsin-1A-interacting protein 1 (Homo sapiens) (Q5JTV8 whole entry, looked up): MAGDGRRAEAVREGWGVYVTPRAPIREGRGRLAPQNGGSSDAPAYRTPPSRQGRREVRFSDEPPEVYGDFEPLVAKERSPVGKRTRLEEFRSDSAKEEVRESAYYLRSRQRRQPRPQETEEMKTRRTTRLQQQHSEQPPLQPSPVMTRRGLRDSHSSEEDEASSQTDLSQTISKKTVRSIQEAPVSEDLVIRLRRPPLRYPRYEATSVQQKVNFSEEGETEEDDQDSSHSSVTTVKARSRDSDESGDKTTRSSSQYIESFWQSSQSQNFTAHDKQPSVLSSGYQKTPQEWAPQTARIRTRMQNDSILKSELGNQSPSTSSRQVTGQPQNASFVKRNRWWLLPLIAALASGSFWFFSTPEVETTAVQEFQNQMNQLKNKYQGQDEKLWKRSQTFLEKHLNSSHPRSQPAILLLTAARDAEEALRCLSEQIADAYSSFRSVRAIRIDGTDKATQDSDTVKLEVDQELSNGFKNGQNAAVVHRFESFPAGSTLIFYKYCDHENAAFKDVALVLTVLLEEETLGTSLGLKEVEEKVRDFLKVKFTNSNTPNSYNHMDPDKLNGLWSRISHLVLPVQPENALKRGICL
Sequence of Alpha-bungarotoxin (Bungarus multicinctus) (P60615 whole entry, looked up): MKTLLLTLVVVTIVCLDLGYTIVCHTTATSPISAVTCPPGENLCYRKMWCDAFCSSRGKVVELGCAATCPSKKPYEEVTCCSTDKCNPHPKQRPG
Sequence of Fibroblast growth factor 10 (Homo sapiens) (O15520 whole entry, looked up): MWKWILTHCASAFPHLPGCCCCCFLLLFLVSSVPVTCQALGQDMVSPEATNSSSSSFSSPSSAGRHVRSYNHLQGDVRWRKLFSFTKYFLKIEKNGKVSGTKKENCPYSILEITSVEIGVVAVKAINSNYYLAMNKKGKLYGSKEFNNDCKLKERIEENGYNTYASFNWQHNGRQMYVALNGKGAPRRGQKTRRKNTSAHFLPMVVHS
Sequence of Epidermal growth factor receptor (Homo sapiens) (P00533 whole entry, looked up): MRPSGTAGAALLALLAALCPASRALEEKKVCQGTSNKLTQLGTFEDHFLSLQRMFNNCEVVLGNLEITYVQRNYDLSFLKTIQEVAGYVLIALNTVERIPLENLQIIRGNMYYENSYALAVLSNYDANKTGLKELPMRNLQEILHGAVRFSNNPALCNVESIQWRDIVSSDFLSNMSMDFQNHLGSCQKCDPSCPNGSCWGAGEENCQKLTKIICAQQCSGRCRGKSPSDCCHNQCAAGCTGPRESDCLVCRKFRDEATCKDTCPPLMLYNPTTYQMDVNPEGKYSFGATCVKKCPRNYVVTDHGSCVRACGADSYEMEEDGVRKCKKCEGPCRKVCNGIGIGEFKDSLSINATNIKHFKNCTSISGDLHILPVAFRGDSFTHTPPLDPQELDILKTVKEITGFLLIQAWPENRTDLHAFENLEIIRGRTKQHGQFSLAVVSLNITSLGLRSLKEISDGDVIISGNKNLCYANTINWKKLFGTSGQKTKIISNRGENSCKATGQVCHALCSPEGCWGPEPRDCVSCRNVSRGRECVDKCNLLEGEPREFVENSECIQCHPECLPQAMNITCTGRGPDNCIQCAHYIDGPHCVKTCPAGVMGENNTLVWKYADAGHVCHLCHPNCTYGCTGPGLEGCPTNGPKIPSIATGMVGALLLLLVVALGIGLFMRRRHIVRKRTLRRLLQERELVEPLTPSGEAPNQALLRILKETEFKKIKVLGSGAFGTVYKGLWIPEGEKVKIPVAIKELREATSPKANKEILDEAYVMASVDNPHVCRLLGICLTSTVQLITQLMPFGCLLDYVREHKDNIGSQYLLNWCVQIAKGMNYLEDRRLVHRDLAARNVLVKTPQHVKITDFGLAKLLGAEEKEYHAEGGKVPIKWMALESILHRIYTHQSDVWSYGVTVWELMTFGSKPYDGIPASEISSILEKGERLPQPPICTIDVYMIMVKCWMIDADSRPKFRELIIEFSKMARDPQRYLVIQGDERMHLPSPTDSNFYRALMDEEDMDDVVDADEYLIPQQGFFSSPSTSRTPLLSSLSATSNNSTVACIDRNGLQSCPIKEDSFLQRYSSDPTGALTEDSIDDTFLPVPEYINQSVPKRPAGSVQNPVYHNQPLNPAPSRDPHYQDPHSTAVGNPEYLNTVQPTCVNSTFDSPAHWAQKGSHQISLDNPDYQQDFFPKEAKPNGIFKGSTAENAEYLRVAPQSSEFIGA
Sequence of Follistatin-related protein 3 (Homo sapiens) (O95633 whole entry, looked up): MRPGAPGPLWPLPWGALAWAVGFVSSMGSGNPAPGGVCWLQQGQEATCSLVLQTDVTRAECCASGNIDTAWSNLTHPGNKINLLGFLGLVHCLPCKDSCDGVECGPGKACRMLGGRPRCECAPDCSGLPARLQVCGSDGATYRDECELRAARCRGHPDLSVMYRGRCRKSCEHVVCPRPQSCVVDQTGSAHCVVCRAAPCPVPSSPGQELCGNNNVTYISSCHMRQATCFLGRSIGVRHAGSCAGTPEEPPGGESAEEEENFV
Sequence of Dickkopf-related protein 1 (Homo sapiens) (O94907 whole entry, looked up): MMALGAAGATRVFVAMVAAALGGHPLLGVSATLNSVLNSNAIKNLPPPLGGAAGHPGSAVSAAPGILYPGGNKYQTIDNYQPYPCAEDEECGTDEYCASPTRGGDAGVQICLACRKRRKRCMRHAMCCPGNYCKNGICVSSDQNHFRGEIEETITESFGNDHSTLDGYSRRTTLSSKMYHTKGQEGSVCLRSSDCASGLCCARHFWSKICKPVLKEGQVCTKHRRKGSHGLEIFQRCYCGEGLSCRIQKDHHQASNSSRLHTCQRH
Sequence of Left-right determination factor 2 (Homo sapiens) (O00292 whole entry, looked up): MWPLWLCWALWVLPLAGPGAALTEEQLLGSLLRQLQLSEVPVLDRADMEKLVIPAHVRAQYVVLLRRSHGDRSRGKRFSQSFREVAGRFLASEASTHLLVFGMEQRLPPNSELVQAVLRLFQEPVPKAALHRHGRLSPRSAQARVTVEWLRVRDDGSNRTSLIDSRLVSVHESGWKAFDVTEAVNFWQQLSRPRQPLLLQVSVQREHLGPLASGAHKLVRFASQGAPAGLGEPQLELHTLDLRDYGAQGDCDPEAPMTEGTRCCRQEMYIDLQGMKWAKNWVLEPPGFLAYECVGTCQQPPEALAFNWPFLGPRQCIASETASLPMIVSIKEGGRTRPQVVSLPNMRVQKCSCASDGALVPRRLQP

In the case of `C=C(CCCC)C(=O)CC[C@H](OC(C)=O)c1ccc(OCCO)cc1`, the composite z-score was 0.56 in test [1]; -0.262 in test [2]; 0.0984 in [3]; -0.509 in test [5]; -1.24 in [6]; -0.448 in [7]. The composite z-score is -0.746 in test [8]; -0.8 in [9]; -0.146 in [10]; -0.319 in test [11]; -0.0558 in [13]; -0.0294 in test [14]. The composite z-score in test [15] is -0.92; in [16] it was -0.102; in test [17] it was -0.262; in [18], 0.0989; in [19], -0.346; in test [20] it was 0.657. The z-score in [4] is -0.942 (inactive); in test [12], -2.73.

`C=C(/C(=C/C[C@@H](OC(=O)c1ccncc1)c1cccc(OCCO)c1)c1cnc2ccccc2c1)C(C)C`: the composite z-score came out at 0.198 in test [1]; 0.0215 in test [2]; 0.415 in test [3]; 1.5 in test [5]; 1.18 in test [6]; 0.922 in test [7]. Also, the composite z-score stood at 1.51 in [8]; 0.858 in [9]; 1.52 in test [10]; 1.08 in test [11]; 0.775 in test [13]; 0.0848 in [14]. In addition, the composite z-score in test [15] is 0.11; in test [16] it was 0.0215; in test [17], -0.0769; in test [18] it was 0.419; in test [19], 1.37; in [20], 2.57. Further, the z-score in [4] is -0.537 (inactive); in test [12], -1.96.

As for `CC(C)C[C@@H]1NC(=O)[C@@H]2C[C@H](C(=O)NCCCCCC[N+](C)(C)C)[C@H](c3cccc(OCCO)c3)N2C1=O`, the composite z-score was 1.78 in test [1]; -0.294 in test [2]; 0.512 in [3]; 0.225 in test [5]; 0.221 in test [6]; -0.138 in test [7]. Moreover, the composite z-score in [8] was -0.168; in test [9] it was 0.449; in test [10], 0.327; in test [11] it was 1.31; in test [13], -0.184; in [14], -0.105. The composite z-score was -0.744 in [15]; -0.156 in [16]; -0.0234 in [17]; -0.249 in test [18]; 0.369 in [19]; 0.446 in test [20]. Besides, the z-score in test [4] is -0.261 (inactive); in test [12], -0.926.

With `COCCOC(=O)N1C(=O)[C@@]2(c3cc(C#CCNC(N)=O)ccc31)[C@H](c1ccc(OCCO)cc1)N1[C@H](c3ccccc3)[C@H](c3ccccc3)OC(=O)[C@H]1[C@@H]2C(=O)NC[C@H](O)c1ccccc1`, the composite z-score came out at 1.4 in test [1]; 0.26 in [2]; 0.788 in test [3]; 0.945 in test [5]; 0.469 in [6]; 0.711 in test [7]. Moreover, the composite z-score worked out at 1.29 in test [8]; 0.583 in test [9]; 1.43 in test [10]; 1.26 in test [11]; 0.799 in [13]; 1.22 in test [14]. Further, the composite z-score in test [15] was 0.226; in test [16], -0.0792; in [17] it was -0.138; in test [18] it was 1.21; in [19], 0.878; in test [20], 1.61. Moreover, the z-score is 0.38 (inactive) in test [4] and -0.711 in test [12].

`NC(=O)[C@@H]1[C@H]2C(=O)O[C@H](c3ccccc3)[C@H](c3ccccc3)N2[C@H](c2ccc(OCCO)cc2)[C@@]12C(=O)Nc1ccc(C#CCCO)cc12`: the composite z-score in [1] was 0.344; in test [2], 0.585; in test [3] it was 0.823; in test [5] it was 0.372; in [6] it was -0.168; in test [7] it was -0.385. In addition, the composite z-score in test [8] is -0.12; in [9] it was 0.0322; in test [10], 0.297; in [11] it was -1.04; in test [13] it was -0.483; in test [14], 1.09. Further, the composite z-score is 0.209 in [15]; 0.0973 in test [16]; 0.166 in [17]; -0.329 in test [18]; 0.628 in test [19]; 1.13 in [20]. Moreover, the z-score in [4] was 1.02 (inactive); in test [12], -1.41.

The values above are taken from PubChem BioAssay.
